Screening results deposited in PubChem BioAssay by National Center for Advancing Translational Sciences (NCATS).
Tb PFK inh – T. brucei PFK enzyme inhibition. Potency, µM (titrated, usually from 57.5 µM), for inactives: at the top dose activity, negative = inhibition, most hits filed as inhibitors. T. brucei PFK, ADP-Glo luminescence. AID 485367. 330,000 compounds, 0.17% hits;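 further: 0% = uninhibited 1x PFK enzyme wells and -100% = no-enzyme wells; nearly all actives have a fitted effect of over 60% in size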
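Luminescent ADP detection (ADP-Glo, two-step: ATP depletion then ADP-to-ATP conversion for luciferase) reported PFK activity after 45 min room-temperature reaction of 1.25 nM enzyme with 0.5 mM F6P and 0.1 mM ATP at pH 8.0.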
VDR inh – inhibitors of human vitamin D receptor | P11473 | VDR-SRC2-3 peptide fluorescence polarization, 2 h | Potency, µM, for the others: max response, negative = inhibition, hits mostly inhibitors | 400,000 compounds, 0.93% hits | AID 504847; further: on the % scale 0 is the no-effect control and ±100 the full control effect
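Signal is fluorescence polarization, reporting how far test compounds block the interaction of VDR with the SRC2-3 coregulator peptide after a 2 h room-temperature incubation.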
BRCA1 expr act – BRCA1 expression activation | Potency, µM (top dose mostly 46.1 µM), without a hit: at the highest dose activation, actives largely listed as activators | AID 624202 | MCF7-BRCA1-FFLuc reporter, luminescence, 48 h; response scale: scaled: vehicle 0%, 10 µM genistein 100% | 380,000 compounds, 1.1% hits; further: nearly all actives have a fitted effect of over 80% in size
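Activators of BRCA1 expression were detected as increased firefly luciferase luminescence in engineered MCF7 cells after 48 h compound incubation. Signals were scaled to genistein 10 microM as full activation.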
PLK1 PBD inh – inhibitors of human PLK1 polo-box domain binding | P53350 | Plk1 PBD binding of FITC phosphopeptide, fluorescence polarization | Potency, µM, without a hit: max response, negative = inhibition, hits mostly inhibitors | 360,000 compounds, 2.8% hits | AID 720504; further: series mostly up to about 57 µM; on the % scale 0 is the no-effect control and ±100 the full control effect; nearly all actives have a fitted effect of over 65% in size
Target sequence (P53350 whole entry, looked up, the tested form may be a part): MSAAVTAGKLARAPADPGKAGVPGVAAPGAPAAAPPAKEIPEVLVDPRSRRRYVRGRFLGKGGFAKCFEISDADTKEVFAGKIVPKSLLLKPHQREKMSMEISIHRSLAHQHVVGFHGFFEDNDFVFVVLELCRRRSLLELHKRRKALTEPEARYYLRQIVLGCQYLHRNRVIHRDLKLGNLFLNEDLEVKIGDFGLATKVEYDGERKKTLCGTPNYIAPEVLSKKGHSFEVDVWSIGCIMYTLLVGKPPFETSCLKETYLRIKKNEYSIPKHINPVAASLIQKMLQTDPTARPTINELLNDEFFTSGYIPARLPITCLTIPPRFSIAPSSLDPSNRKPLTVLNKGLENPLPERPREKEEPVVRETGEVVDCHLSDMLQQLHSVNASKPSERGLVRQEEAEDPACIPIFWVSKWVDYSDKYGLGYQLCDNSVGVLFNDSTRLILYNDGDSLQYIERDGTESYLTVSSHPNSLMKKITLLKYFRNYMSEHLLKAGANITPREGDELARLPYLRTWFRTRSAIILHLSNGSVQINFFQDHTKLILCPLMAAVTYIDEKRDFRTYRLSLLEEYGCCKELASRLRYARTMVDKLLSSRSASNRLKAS
* marks the source's active call; other numbers are inactive results; ? = inconclusive; nt = no result shown; ! = a repeat was not active. Most compounds without a hit are left out; they make up all but 3.9% or so of the library. The call rests on the fitted dose curve; in most records, active means well fitted curve in the direction sought with a large enough effect; inconclusive means small, poorly fitted or top-dose-only effect, or another doubt; inactive means no such curve, though single readings can be large; an effect the other way counts as inactive or inconclusive. Potency means the concentration at half of the fitted maximal effect.

SMILES | Tb PFK inh | VDR inh | BRCA1 expr act | PLK1 PBD inh
CC(C)n1c(=O)c2ccccc2n1Cc1cn(C2CCCC2)nn1 | nt | nt | 4.2% | -4.2%
O=C(Cc1ccc(Cl)cc1)N1CCc2ccccc2C1 | nt | -15.7% | 10µM* | -0.3%
Cc1cccc(OCC(=O)Nc2cc(C)c(O)c(-c3nc4ccccc4o3)c2)c1 | nt | nt | -7.5% | nt
Cc1ccc(Cn2cc(S(=O)(=O)c3ccccc3)c(=O)c3cc(F)c(N4CCOCC4)cc32)cc1 | nt | 11.4% | nt | nt
COc1ccc(N2CCN(C(=O)c3cc4c(=O)n(Cc5cccs5)ccc4nc3C)CC2)cc1 | nt | -2.1% | nt | nt
CN(C)/C=C/C(=O)c1cnc(-c2ccccc2Cl)s1 | 0.6% | 4.5% | 6.31µM* | -3.8%
COc1ccc2c(C#CCCO)c(-c3ccc(S(C)(=O)=O)cc3)sc2c1 | 3.0% | -7.8% | -42.6% | 26.7µM*
COC(=O)Nc1ccc(S(=O)(=O)N2CCC(C(=O)N3CCC(C)CC3)CC2)cc1 | 10.4% | ? | -35.9% | 9.47µM*
O=C(Cc1cccs1)Nc1ccc(-c2nc3ccccc3[nH]2)cc1 | -14.7% | -1.5% | 5.62µM* | 29.9µM*
CCCC(=O)NC(=S)Nc1ccc(N2CCN(C(=O)c3cccs3)CC2)cc1 | 1.6% | 11.8% | -3.3% | -5.9%
COc1cc(C=C(C#N)c2ccc([N+](=O)[O-])cc2)ccc1O | nt | nt | 11.9% | -10.9%
CSc1ncccc1C(=O)N1CCC1(C)C(=O)NC(C)C (stereo not given) | nt | nt | 10.2% | -10.2%
CCN(CC)c1ccc(C(=O)NNC(=O)CCl)cc1 | 5.3% | -1.6% | -20.0% | -14.8%
CC1CCN(C(=O)Cn2cc(SCC(=O)NCC3CCCO3)c3ccccc32)CC1 (stereo not given) | 7.3% | -8.0% | -11.5% | -2.2%
O=C(N/N=C/c1ccccc1C(F)(F)F)c1ccc2nc[nH]c2c1 | -6.0% | -5.0% | 7.08µM* | -8.9%
Cc1ccc(C(=O)N/C(=C\c2cn(S(=O)(=O)N(C)C)c3ccccc23)C(=O)NCCCn2ccnc2)cc1 | 2.0% | -19.2% | 0.5% | 29.9µM*
CCOc1ccc(NC(=S)c2ccc3ccccc3n2)cc1 | -29.6% | 10.8% | 0.3% | 2.67µM*
O=C(O)CC(c1cccc(O)c1)N1Cc2ccccc2C1=O (stereo not given) | 0.8% | -9.5% | 13.9% | -10.9%
Nc1nc(-c2ccc(-c3ccccc3)cc2)cs1 | 4.9% | ? | ? | -20.2%
Cc1cccc(C(=O)Nc2ccc(C(=O)N/N=C/c3ccco3)cc2)c1 | nt | -24.7% | -10.3% | 21.2µM*
CCOC(=O)c1c(NC(=O)Cc2ccccc2)sc2c1CCN(CC)C2 | 2.1% | 2.4% | -11.8% | -6.1%
O/C(=C\c1nc2ccccc2[nH]1)c1cccs1 | -0.2% | ? | 12.6µM* | -18.1%
Cc1ccc(NC(=O)CN(C)C(=O)c2cccc(S(=O)(=O)NCc3ccccc3)c2)cc1 | 0.0% | 3.5% | -7.5% | 4.7%
Cc1ccc(NCC(=O)Nc2cccc(S(=O)(=O)N(C)C)c2)cc1S(=O)(=O)N1CCCCCC1 | 19.0% | 8.6% | -67.1% | 1.9%
Cc1ccc(S(=O)(=O)Nc2ccnc3ccccc23)cc1 | 5.4% | ? | -12.5% | 26.7µM*
SMILES | Tb PFK inh | VDR inh | BRCA1 expr act | PLK1 PBD inh
C=CCN1CCN(c2nc3ccccc3nc2C#N)CC1 | nt | 35.5µM* | nt | nt
Cc1ccccc1N1CC(=O)N(c2ccccc2C)CC1=O | 2.1% | -2.0% | -6.0% | 0.2%
Cn1c(-c2csc(-c3cccc(C(F)(F)F)c3)n2)n[nH]c1=S | -2.9% | -0.5% | -0.2% | -4.6%
CC(C)COc1ccc(CC(=O)NO)cc1 | nt | nt | 10.2% | nt
CCOc1cc(/C=C2/C(=N)N3C(=NC2=O)SN=C3S(=O)(=O)C(C)C)ccc1OC(=O)c1ccco1 | 0.2% | ? | 8.2% | 26.7µM*
O=C(CSc1cccc2cccnc12)OCC(=O)c1ccc(Br)cc1 | 0.9% | 13.7% | -15.6% | -3.0%
Fc1cccc(/C=N/Nc2nncc3ccccc23)c1 | -3.7% | ? | ? | 21.2µM*
CCCOc1ccc(C(=O)NNC(=S)NC(=O)c2cccs2)cc1 | 0.6% | -20.9% | -32.1% | 29.9µM*
O=C(COc1ccc(-c2ccccc2)cc1)N1CCCC1 | 2.3% | 8.0% | 12.6µM* | -4.2%
COc1ccccc1NS(=O)(=O)c1cc(NC(=O)CNC(=O)c2ccccc2)ccc1C | -2.8% | 4.1% | -28.5% | -12.8%
CC1(C(=O)NS(=O)(=O)c2ccc(C#N)cc2)CCN1C(=O)CC1CC1 (stereo not given) | nt | nt | -2.6% | 3.4%
COc1ccccc1-c1nc(SCC(=O)NCc2ccccc2)c2c(=O)n(C)c(=O)n(C)c2n1 | nt | 6.5% | nt | nt
CC(=O)N[C@@H](CSC/C=C(\C)CC/C=C(\C)CCC=C(C)C)C(=O)O | nt | 50.1µM*! | nt | nt
Cc1cc(C(=O)COC(=O)Cc2c(F)cccc2Cl)c(C)n1C | nt | nt | 5.01µM* | 3.8%
O=C(CCc1ccccc1)Nc1ccc2c(c1)OCCO2 | -5.8% | 8.5% | 11.2µM* | -7.5%
COc1ccc(-n2ncc3c2CC(C)(C)CC3NC(=O)c2cnc(C)cn2)cc1 (stereo not given) | 0.4% | -17.8% | -8.1% | -22.0%
CC1CC(C)(C)NC(=O)O1 (stereo not given) | 1.5% | -0.2% | -0.6% | -2.1%
CC(=O)Oc1ccc(C(=O)[C@H]2[C@H]3C(=O)N(c4cccc5ccccc45)C(=O)[C@H]3[C@@H]3C=CC=NN32)cc1 | -3.4% | -12.6% | -7.1% | 42.3µM*
C/C(=N/NC(=O)c1ccoc1C)c1ccc(NC(=O)C2CCCC2)cc1 | -7.3% | -3.4% | 5.62µM* | -14.9%
Oc1c(Br)cc(C2N=C(c3ccccc3)NO2)cc1Br (stereo not given) | 0.0% | -6.9% | 13.9% | 11.9µM*
Cc1ccccc1-c1n[nH]c(=S)n1/N=C/C=C/c1ccco1 | -5.6% | 70.8µM* | -17.4% | ?
Cc1nn(C(=O)CCCn2cc([N+](=O)[O-])cn2)c(C)c1Cl | 2.3% | -7.9% | -5.2% | 21.2µM*
CN1CCC/C1=C1/C(=O)N(c2ccccc2)N=C1NC(=O)Nc1cccc(Cl)c1 | -5.9% | ? | 2.7% | 3.77µM*
COc1cc2nc(C3CCC3)n(NC(=O)COc3ccccc3)c(=O)c2cc1OC | -5.2% | ? | -21.5% | 26.7µM*
COCCC(=O)N1CCC(n2nccc2NC(=O)c2ccccc2C)CC1 | -0.6% | ? | 1.4% | 21.2µM*
SMILES | Tb PFK inh | VDR inh | BRCA1 expr act | PLK1 PBD inh
CC1OC(CC(=O)O)CC2=C1C(=O)c1c(O)cccc1C2=O (stereo not given) | nt | 10µM* | -96.6% | 2.38µM*
Cc1ccc(S(=O)(=O)n2ccc3cccnc32)cc1 | -3.9% | -5.6% | 1.6% | -4.7%
C=CCNC(=O)/C(C#N)=C/c1ccc(OS(=O)(=O)c2ccc(C)cc2)c(OC)c1 | 1.3% | 28.2µM* | -49.6% | ?
CNc1cccc(-c2ccc(C(C)=O)s2)n1 | nt | nt | 6.31µM* | -0.5%
COc1ccc(-c2nn(-c3cccc([N+](=O)[O-])c3)c3c2cnc2cc4c(cc23)OCO4)cc1 | nt | 1.1% | nt | nt
O=C(Nc1ccc(F)cc1F)N1CCCC(c2nc(-c3ccc(F)cc3)no2)C1 (stereo not given) | -1.1% | -27.5% | 68.3% | 11.9µM*
